{"source": "PubChem BioAssay AID651568", "about": "(National Center for Advancing Translational Sciences (NCATS), 2012)", "note": "About 55 (5%) of roughly 1,200 compounds were called active. A call without a number means that no potency is given here. Another 15% or so got no clear call; they are omitted. The call rests on the fitted dose curve; in most records, active means well fitted inhibition curve with a large enough effect; inconclusive means small, poorly fitted or top-dose-only effect; inactive means no such curve, though single readings can be large or run the other way. The full list was thinned out, with actives kept by preference. Potency means the concentration at half of the fitted maximal effect."}
{"assay": "qHTS Assay to Find Inhibitors of Chronic Active B-Cell Receptor Signaling: Hit Validation in Renilla Reporter Assay; further: nearly all actives have a fitted effect of over 70% in size", "conditions": "TMD8 IkB-Renilla luciferase reporter, NF-kB signaling; series mostly up to 57.5 µM", "how_it_was_run": "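Dual-Glo luminescence read-out of constitutively expressed IkB-Photinus/Renilla luciferase reporters in ABC-DLBCL lines, used to retest primary hits; reporter enzymes differ from the click beetle luciferases used in the primary screen.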"}
{"smiles": "O=C(CCCN1C(=O)/C(=C/c2ccccc2OC(F)F)SC1=S)Nc1cccnc1", "Potency": "30.1 µM (active)"}
{"smiles": "Cc1ccc(N2C(=O)c3cccc4c(N)ccc(c34)C2=O)c2cccnc12", "Potency": "inactive"}
{"smiles": "Cc1ccc(C)c(Cn2c(=O)n(-c3ccc(CC(=O)NCc4ccco4)cc3)c(=O)c3sccc32)c1", "Potency": "inactive"}
{"smiles": "CC[C@@H](C)[C@H](NC(=O)CCc1c(C)c2cc3c4c(oc3c(C)c2oc1=O)CCCC4)C(=O)O", "Potency": "inactive"}
{"smiles": "CCOc1ccccc1C(=O)N1CCN(c2cccc(Cl)c2)CC1", "Potency": "inactive"}
{"smiles": "Oc1cccc(Nc2nc(N3CCOCC3)nc(N3CCOCC3)n2)c1", "Potency": "inactive"}
{"smiles": "Cc1cc(C)cc(N2CC(O)=C(c3nc4ccccc4c(=O)[nH]3)C2=N)c1", "Potency": "inactive"}
{"smiles": "CCOc1cc(Br)c(C=O)cc1OCC", "Potency": "inactive"}
{"smiles": "COc1cccc(N2CC(O)=C(c3nc4ccccc4s3)C2=N)c1", "Potency": "inactive"}
{"smiles": "CCOc1cc(/C=N\\NC(N)=O)cc(Br)c1OC(C)C", "Potency": "inactive"}
{"smiles": "CCc1cc2c(SCC(=O)Nc3ccc(NC(C)=O)cc3)ncnc2s1", "Potency": "inactive"}
{"smiles": "COc1ccc(/C=C/C(=O)c2cc(F)ccc2OC(=O)c2ccccc2C)cc1OC", "Potency": "13.5 µM (active)"}
{"smiles": "CC(=O)Nc1ccc(NS(=O)(=O)c2cc(-c3n[nH]c(=O)c4ccccc34)ccc2C)cc1", "Potency": "inactive"}
{"smiles": "CCc1nc2ccccc2c(C(=O)OCc2nc3ccccc3c(=O)[nH]2)c1C", "Potency": "inactive"}
{"smiles": "Cc1nc(N2N=C(c3ccc(Cl)cc3)CC2c2ccco2)sc1C(=O)N(C)C", "note": "(stereo not given)", "Potency": "inactive"}
{"smiles": "COc1ccc(CNc2nc(NCc3ccc(OC)cc3)c3ncn(C4CCCC4)c3n2)cc1", "Potency": "inactive"}
{"smiles": "COc1ccc(/C=C/C(=O)Nc2cc(S(=O)(=O)N3CCOCC3)ccc2OC)cc1", "Potency": "inactive"}
{"smiles": "COc1cc(/C=C2\\N=C(c3ccccc3)NNC2=O)cc(OC)c1OC", "Potency": "inactive"}
{"smiles": "CCOc1ccccc1NS(=O)(=O)c1ccc(-c2cnc(C3CC3)o2)cc1", "Potency": "inactive"}
{"smiles": "Cc1ccc2c(c1)C(=O)C(=O)N2CC1COc2ccccc2O1", "note": "(stereo not given)", "Potency": "inactive"}
{"smiles": "CCC(NC(=O)CCc1c(C)c2cc3c4c(oc3cc2oc1=O)CCCC4)C(=O)O", "note": "(stereo not given)", "Potency": "inactive"}
{"smiles": "CC(C)(C)c1ccc(C(=O)CCC(=O)NCc2ccccc2)cc1", "Potency": "inactive"}
{"smiles": "Cc1ccc(S(=O)(=O)n2cc(-c3ccccc3)c3ccccc32)cc1", "Potency": "inactive"}
{"smiles": "COc1ccc(NC(=O)C(=O)c2cn(CC(=O)N3CCCC3)c3ccccc23)cc1", "Potency": "inactive"}
{"smiles": "COc1ccc(/C=C2\\CCc3ccccc3C2=O)cc1O", "Potency": "26.9 µM (active)"}
{"smiles": "COc1ccc(-c2cnnn2-c2ccc(N)cc2)cc1OC", "Potency": "inactive"}
{"smiles": "Cc1noc(C)c1CSc1ncnc2ccccc12", "Potency": "inactive"}
{"smiles": "CCn1c(=O)c([N+](=O)[O-])c(Cl)c2ccccc21", "Potency": "2.39 µM (active)"}
{"smiles": "CCOc1ccc(S(=O)(=O)NCc2ccccn2)cc1NC(=O)c1ccccc1F", "Potency": "inactive"}
{"smiles": "COc1ccc(C(=O)/C=C/c2ccc(OC)c(Cn3nnc4ccccc43)c2)cc1", "Potency": "9.53 µM (active)"}
{"smiles": "COc1ccc(/C=C/C(=O)c2cc(F)ccc2OC(=O)c2ccc(OC)c(OC)c2)cc1OC", "Potency": "7.57 µM (active)"}
{"smiles": "O=C(Oc1c(Cl)cc(Cl)c2cccnc12)c1cccs1", "Potency": "23.9 µM (active)"}
{"smiles": "CCOc1ccc2c(c1)OC(c1ccc(OC)cc1)(C(F)(F)F)NC2=O", "note": "(stereo not given)", "Potency": "inactive"}
{"smiles": "COc1ccc(-c2c(C)c3ccc(O)cc3oc2=O)cc1OC", "Potency": "inactive"}
{"smiles": "COc1cc(/C=N/NC(=O)NC2CCCCC2)ccc1O", "Potency": "inactive"}
{"smiles": "O=C(Cc1ccc(-c2ccccc2)cc1)NCc1ccccc1", "Potency": "inactive"}
{"smiles": "CC(C)N1C(=O)/C(=C\\c2nc3ccccc3c(=O)[nH]2)c2ccccc21", "Potency": "23.9 µM (active)"}
{"smiles": "COc1ccccc1NC(=O)COc1ccc(-c2nn(C)c(=O)c3ccccc23)cc1", "Potency": "inactive"}
{"smiles": "COc1cc(/C=C2\\OC(=O)c3c(OC)cccc32)ccc1O", "Potency": "inactive"}
{"smiles": "Cc1c(CCC(=O)NCCC(=O)O)c(=O)oc2c(C)c3oc4c(c3cc12)CCCC4", "Potency": "inactive"}
